# Measurements from the supplement of paper PMC9135407.
# Values joined by “and” are separate entries in the source; they are usually repeats but may differ in a detail not shown here. Equal entries are not always repeated. Structures can show the parent of a compound that is named as a salt. The campaign covered roughly 5,800 compounds. About 620 (11%) showed activity. What follows is part of a selection rich in actives, with near analogues and random picks from the rest. A number with no mark means an inactive call.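 How the source made its calls: active = score above a cut-off or among the top three wells of a plate; in these data no inactive exceeds 0.85.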
# Tested on: primary human hepatic stellate cells (donor 1)
# Assay: scaled lipid accumulation score (0 = DMSO-like, 1 = nortriptyline-like); higher = stronger HSC inactivation (lipid re-accumulation), active = hit call of the paper
# Details: 48 h
# [1] = library stock concentration: 1 mM
# [2] = library stock concentration: 3.33 mM
# [3] = library stock concentration: 10 mM
# [4] = library stock concentration: 80 uM
# [5] = library stock concentration: 400 uM
# [6] = library stock concentration: 2 mM
smiles,measurement,setting,value
CC\C=C/C=C/C=C/C=C\CCCCCCCC(=O)O [cis-Parinaric Acid],scaled lipid accumulation score,[1],0.028
CC(C)Oc1ccc(C(=O)c2ccc(NC3=NCCN3)cc2)cc1,scaled lipid accumulation score,[1],0.073
CC(=O)Nc1nc2c(Oc3cc(-c4ccc(C(F)(F)F)cc4)ncn3)cccc2s1,scaled lipid accumulation score,[2],≤ -0.009
same,scaled lipid accumulation score,[3],0.221
CN1CCC(Nc2ncc3ncnc(Nc4ccc(F)c(Cl)c4)c3n2)CC1.Cl.Cl [BIBX 1382 dihydrochloride],scaled lipid accumulation score,[3],1.61 (active)
COc1ccc(F)c(F)c1C(=O)c1cnc(NC2CCN(S(C)(=O)=O)CC2)nc1N,scaled lipid accumulation score,[2],0.082
same,scaled lipid accumulation score,[3],0.057
CCN(CC)CC1CCN(c2ncc3ncnc(Nc4ccc(F)c(Cl)c4)c3n2)CC1.Cl.Cl [BIBU 1361 dihydrochloride],scaled lipid accumulation score,[3],1.06 (active)
COc1ccc(CC(=O)NC(/N=C(\NC#N)Nc2cccc3ncccc23)C(C)(C)C)cc1OC (stereo unspecified),scaled lipid accumulation score,[3],0.014
O=C(O[C@@H]1Cc2c(O)cc(O)cc2O[C@@H]1c1cc(O)c(O)c(O)c1)c1cc(O)c(O)c(O)c1 [Epigallocatechin gallate],scaled lipid accumulation score,[4],≤ 0
same,scaled lipid accumulation score,[5],≤ 0
same,scaled lipid accumulation score,[6],≤ 0
same,scaled lipid accumulation score,[3],≤ 0
O=C(O[C@@H]1Cc2c(O)cc(O)cc2O[C@@H]1c1cc(O)c(O)c(O)c1)c1cc(O)c(O)c(O)c1 [(-)-Epigallocatechin Gallate],scaled lipid accumulation score,[1],≤ 0
Oc1nc(-c2ccc(C(F)(F)F)cc2)nc2c1CSCC2,scaled lipid accumulation score,[1],≤ 0
same,scaled lipid accumulation score,[2],≤ 0
same,scaled lipid accumulation score,[3],≤ 0 and 0.004
c1ccc(Cn2c(-c3ccc(OCC(C4CCNCC4)n4c(-c5ccccc5)nc5ccccc54)cc3)nc3ccccc32)cc1 (stereo unspecified) [Deltarasin],scaled lipid accumulation score,[2],0.766
same,scaled lipid accumulation score,[3],0.104
O=c1[nH]c(=S)[nH]c(-c2ccccc2)c1Cc1c(O)ccc2ccccc12 [Cambinol],scaled lipid accumulation score,[3],0.124
CC(C)CC(=O)Nc1n[nH]c2c1CN(C(=O)C1CCN(C)CC1)C2(C)C,scaled lipid accumulation score,[4],≤ 0
same,scaled lipid accumulation score,[5],0.21
same,scaled lipid accumulation score,[6],0.029
same,scaled lipid accumulation score,[2],0.199
same,scaled lipid accumulation score,[3],≤ 0 and 0.015
Cc1nc(Nc2n[nH]c3c2CN(C(=O)N[C@H](CN(C)C)c2ccccc2)C3(C)C)c2sccc2n1 [listing 1 of 2 here],scaled lipid accumulation score,[4],≤ -0.016
same,scaled lipid accumulation score,[5],0.092
same,scaled lipid accumulation score,[6],0.522
same,scaled lipid accumulation score,[2],≤ -0.009
same,scaled lipid accumulation score,[3],0.594
Cc1nc(Nc2n[nH]c3c2CN(C(=O)N[C@H](CN(C)C)c2ccccc2)C3(C)C)c2sccc2n1 [listing 2 of 2 here],scaled lipid accumulation score,[3],0.887 (active)
Cc1nn(C)c(COc2ccc(N3CCN(S(=O)(=O)N(C)C)CC3)cc2)c1-c1cccc2c(CCCOc3cccc4ccccc34)c(C(=O)O)n(CCN3CCOCC3)c12,scaled lipid accumulation score,[4],≤ -0.001
same,scaled lipid accumulation score,[5],≤ -0.001
same,scaled lipid accumulation score,[6],≤ -0.001
same,scaled lipid accumulation score,[3],≤ -0.001
CCCCCCCCCCCCCCCCCCN(CCCCCCCCCCCCCCCCCC)CCCN(CCO)CCO [Avridine],scaled lipid accumulation score,[3],≤ 0
N[C@@H](Cn1ccc(=O)c(O)c1)C(=O)O [L-Mimosine from Koa hoale seeds],scaled lipid accumulation score,[3],≤ 0
c1cc(OCCN2CCCCC2)cc(-c2n[nH]c3ccc(-c4nnc[nH]4)cc23)c1,scaled lipid accumulation score,[4],≤ -0.016
same,scaled lipid accumulation score,[5],≤ -0.016 and ≤ -0.005
same,scaled lipid accumulation score,[6],≤ -0.016 and 0.022
O=C(c1ccc(OCCN2CCCCC2)cc1)c1c(-c2ccc(O)cc2)sc2cc(O)ccc12,scaled lipid accumulation score,[3],0.798
O=C(c1ccc(OCCN2CCCCC2)cc1)c1c(-c2ccc(O)cc2)sc2cc(O)ccc12 [Raloxifene hydrochloride],scaled lipid accumulation score,,0.032
same,scaled lipid accumulation score,[3],0.661 and 0.376
Cl.c1cc(OCCN2CCCCC2)cc(-c2n[nH]c3ccc(-c4nc[nH]n4)cc23)c1,scaled lipid accumulation score,[3],1.28 (active)
c1cc(OCCN2CCCCC2)cc(-c2n[nH]c3ccc(-c4ncn[nH]4)cc23)c1,scaled lipid accumulation score,[3],1.72 (active)
O=C(OCCN1CCCCC1)c1c[nH]c2ccccc12,scaled lipid accumulation score,[3],0.289
c1ccc(-c2nn3c(c2-c2ccnc4cc(OCCN5CCOCC5)ccc24)CCC3)nc1,scaled lipid accumulation score,[4],≤ -0.001
same,scaled lipid accumulation score,[5],≤ -0.001
same,scaled lipid accumulation score,[6],≤ -0.001
same,scaled lipid accumulation score,[3],≤ -0.001
O=C(c1ccc(OCCN2CCCCC2)cc1)c1c(-c2ccc(O)cc2)sc2cc(O)ccc12 [Raloxifene HCl],scaled lipid accumulation score,[2],≤ 0
same,scaled lipid accumulation score,[3],0.575
CCCCC[C@H](O)/C=C/C1=C(C/C=C\CCCC(=O)O)C(=O)CC1 [Prostaglandin B2],scaled lipid accumulation score,[1],≤ 0 and ≤ -0.021
CC(=N)NCCCC[C@H](N)C(=O)O [L-NIL hydrochloride],scaled lipid accumulation score,[3],0.025
CCCCCCCCCCCC(=O)c1nc2ncccc2o1,scaled lipid accumulation score,[1],≤ 0
CCCCC/C=C\C/C=C\CCCCCCCC(=O)NCC(=O)O [N-linoleoylglycine],scaled lipid accumulation score,[1],≤ -0.021
CCCCC(CC)COc1ccc(-c2nc(-c3ccc(OC)cc3)nc(-c3ccc(OCC(CC)CCCC)cc3O)n2)c(O)c1 (stereo unspecified),scaled lipid accumulation score,[3],≤ 0
"CCCCCC=CCC=CCCCCCCCCCC(=O)O [11(Z),14(Z)-Eicosadienoic Acid]",scaled lipid accumulation score,[1],≤ 0
Cc1cccc(Nc2nc(-c3ccncc3)cs2)c1 [listing 1 of 2 here],scaled lipid accumulation score,[1],≤ 0
Oc1ccc(Nc2nc(-c3ccc(Cl)cc3)cs2)cc1 [Sphingosine Kinase Inhibitor 2],scaled lipid accumulation score,[1],0.058
Oc1ccc(Nc2nc(-c3ccc(Cl)cc3)cs2)cc1,scaled lipid accumulation score,[4],≤ -0.001
same,scaled lipid accumulation score,[5],≤ -0.001
same,scaled lipid accumulation score,[6],≤ -0.001
same,scaled lipid accumulation score,[2],≤ -0.009
same,scaled lipid accumulation score,[3],0.141 and 0.011
Cc1cccc(Nc2nc(-c3ccncc3)cs2)c1 [listing 2 of 2 here],scaled lipid accumulation score,[2],0.881 (active)
same,scaled lipid accumulation score,[3],1.24 (active)
C[C@H]1Oc2cc(cnc2N)-c2c(nn(C)c2C#N)CN(C)C(=O)c2ccc(F)cc21,scaled lipid accumulation score,[4],≤ 0
same,scaled lipid accumulation score,[5],≤ 0
same,scaled lipid accumulation score,[6],0.031
same,scaled lipid accumulation score,[3],≤ 0
